# Assay outcomes: PubChem, Buhrlage Lab, Dana-Farber Cancer Institute and Novartis Institutes for BioMedical Research (Cambridge, Mass)
# OTUD3 block: blocks human OTUD3 ubiquitin-rhodamine cleavage | Q5T2D3 | purified OTUD3, Ub-rhodamine fluorescence, 2 h | inhibition, % at 25 µM | 47,000 compounds, 0.7% hits
# Target sequence (Q5T2D3 whole entry, looked up): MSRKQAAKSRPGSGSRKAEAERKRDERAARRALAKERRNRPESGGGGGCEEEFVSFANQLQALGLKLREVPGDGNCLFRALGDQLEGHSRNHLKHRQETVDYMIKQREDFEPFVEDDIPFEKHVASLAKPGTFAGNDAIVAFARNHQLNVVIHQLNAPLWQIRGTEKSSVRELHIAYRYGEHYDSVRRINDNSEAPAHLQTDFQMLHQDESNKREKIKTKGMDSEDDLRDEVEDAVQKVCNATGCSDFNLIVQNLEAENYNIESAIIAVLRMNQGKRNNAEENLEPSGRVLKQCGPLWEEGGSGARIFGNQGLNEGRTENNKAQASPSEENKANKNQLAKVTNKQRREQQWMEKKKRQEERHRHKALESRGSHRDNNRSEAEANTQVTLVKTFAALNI
# USP30 inh: human USP30 deubiquitinase inhibition; AID 1645860; 47,000 compounds, 5.3% hits; purified USP30, Ub-rhodamine cleavage fluorescence; inhibition, % at 25 µM
# USP28 block: blocks human USP28 ubiquitin-rhodamine cleavage; Q96RU2; purified USP28, Ub-rhodamine cleavage fluorescence, 30 min; inhibition, % at 25 µM; 47,000 compounds, 3% hits; AID 1645857
# USP17 inh: inhibitors of human USP17 deubiquitinase; A8MUK1; purified USP17, Ub-rhodamine cleavage fluorescence, 3 h; inhibition, % at 50 µM; 47,000 compounds, 6.5% hits; AID 1645855
# The depositor's hits bear a star; / = not tested or not shown. Hits are enriched below; roughly 11% of the tested compounds scored in any of these assays. No stated cut-off is given here; in the data, active means inhibition above about 30%; inactive means the rest.
SMILES,OTUD3 block,USP30 inh,USP28 block,USP17 inh
Cc1noc(-c2cc(=O)n(CC(=O)Nc3ccccc3)c3ccccc23)n1,-3,/,/,42*
COCCn1c(SC(C(=O)Nc2cc(C)ccc2OC)c2ccccc2)nnc1-c1ccc(Cl)cc1 (configuration not stated),18,28,17,0
O=C1CN(C(=O)CC2CCCCC2)C(c2ccccc2)c2cc(Cl)ccc2N1 (configuration not stated),23,43*,30,27
Cc1oc(-c2ccc(Cl)cc2)cc1C(=O)Nc1ccccc1,15,35*,14,21
COC(=O)c1ccccc1NC(=O)c1sccc1Oc1ccc(F)cc1[N+](=O)[O-],15,19,7,12
Cc1ccccc1NC(=O)c1cc(S(=O)(=O)N2CCCCCC2)ccc1Cl,27,63*,24,/
COc1ccc(NC(=O)Cc2csc(NC(=O)c3ccco3)n2)cc1Cl,-14,26,21,49*
COc1ccc2c(C)c(CC(=O)N3CCC[C@H]3C(=O)O)c(=O)oc2c1C,32*,20,12,19
CC(C)CC(NC(=O)c1ccc(Cl)cc1Cl)c1nc2ccccc2[nH]1 (configuration not stated),-3,-45,4,69*
Cc1ccc(N(Cc2ccc(C(=O)Nc3cc(Cl)ccc3C)cc2)S(C)(=O)=O)cc1C,12,17,7,20
CC(=O)N1[C@@H](CNC(=O)c2cccc(C)n2)C[C@@]2(C)[C@@H](O)CCCC[C@@H]12,8,3,0,7
O=C(COc1ccc(F)cc1Br)N1CCSc2ccccc21,12,14,6,12
Cc1csc(-c2noc(-c3ccc(C(C)(C)C)cc3)n2)c1Cl,12,15,5,4
O=C(Nc1ccc(F)cc1F)NC1CCN(c2ccccc2)C1=O (configuration not stated),12,5,45*,73*
COCCn1cc(CN2CCC(O)(c3ccccc3F)CC2)c2ccccc21,19,35*,26,9
O=C(Cn1c(=O)n(-c2ccc(CC(=O)NC3CCCC3)cc2)c(=O)c2ccccc21)Nc1ccccc1[N+](=O)[O-],29,16,14,21
Cc1nc2nc(CNc3ccccc3)nn2c(C)c1Cl,9,21,47*,13
CS(=O)(=O)c1ccccc1CN1CCC(N(Cc2ccco2)S(=O)(=O)c2cccc3cccnc23)CC1,-17,-75,-21,-11
COc1cc(Cl)ccc1Nc1ncc(C(=O)Nc2ccc3c(c2)OCO3)c2ccccc12,19,7,16,15
O=C(NCCN1CCN(c2cccc(Cl)c2)CC1)c1[nH]nc2c1COc1ccccc1-2,8,14,23,5
CCc1nnc(NC(=O)CN2C(=O)CCc3ccccc32)s1,9,0,0,-5
Cc1ccc(C)c(CN2C(=O)COc3ccc(C(=O)c4ccccc4C(=O)O)cc32)c1,15,36*,22,9
CN1CCCc2cc(C(CNC(=O)C3CCCCC3)N3CCOCC3)ccc21 (configuration not stated),-29,-129,-42,-24
COc1ccccc1Oc1nc(-c2ccccc2)cc(C)c1S(C)(=O)=O,7,14,37*,28
COc1cc(-c2ccno2)ccc1S(=O)(=O)Nc1ccc(C#N)cc1,-10,0,-7,-10
SMILES,OTUD3 block,USP30 inh,USP28 block,USP17 inh
O=C(NC1(O)C(=O)c2ccccc2C1=O)c1ccc(-c2csnn2)cc1,-30,32*,0,85*
Cc1c(O)cc(O)cc1O,48*,-167,-4,54*
CCCn1c(=O)c2sccc2n2c(CCC(=O)NC3CCC(C)CC3)nnc12 (configuration not stated),23,40*,12,/
COc1cccc(NC(=O)Cn2cnc(NC(=O)c3ccccc3)n2)c1,6,12,6,7
CC1=C(O)C(=O)C(C2=C(O)C(=O)C(C)=C(O)C2=O)=C(O)C1=O,23,-26,-4,-55
CCn1nc(C)c(S(=O)(=O)N2CCN(C(=O)Cc3ccc(C)cc3)CC2)c1C,0,-3,-2,-3
CCn1c(CSc2nnc(C3CC3)n2Cc2ccccc2)nc2cc(S(=O)(=O)N(C)C)ccc21,-30,-67,-18,-16
CC1(C)CCCC2=C1CC(C)(C)C(N(C(=O)/C=C/C(=O)O)c1ccccc1)C2 (configuration not stated),41*,75*,49*,77*
Cc1nc(-c2ccccc2)sc1C(=O)CSc1cccc(Cl)c1Cl,15,36*,-1,14
Cc1ccc(-n2nc(C)c3c2NC(=O)[C@@H](NC(=O)c2ccccc2)[C@@H]3c2ccc(F)cc2)cc1,-9,-6,48*,5
COc1ccc(CC(=O)Nc2nc(-c3ccco3)c(-c3ccco3)s2)cc1,62*,-64,32*,65*
Cc1cc(NC(=O)c2ccccn2)nn1Cc1ccccc1,2,3,14,2
Cc1ccccc1-c1nc(CS(=O)(=O)CC(=O)Nc2ccccc2Cl)c(C)o1,1,4,-5,11
Cc1cccc2c(=O)n(C3CCN(S(=O)(=O)c4ccccc4)CC3)cnc12,1,9,3,44*
